High-throughput results (PubChem)
G9a block: qHTS Assay for Inhibitors of Histone Lysine Methyltransferase G9a; Histone-lysine N-methyltransferase EHMT2 (Homo sapiens), Q96KQ7; G9a H3K9 monomethylation, AlphaScreen, 2 h; Potency, µM (highest dose often 102 µM), most hits filed as inhibitors; AID 504332, 2011; 350,000 compounds, 8.8% hits; further: nearly all actives have a fitted effect of over 75% in size
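Enzyme 20 nM + cpd, 15 min RT; add b-H3K9 pep 500 nM / SAM 20 uM; 2 h RT; anti-H3K9me1 Ab 0.5 ug/mL + SA donor / anti-rabbit acceptor beads 20 ug/mL each, 10 min; AlphaScreen read.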
HP1b binding inh: HTS for Inhibitors of HP1-beta Chromodomain Interactions with Methylated Histone Tails; Chromobox protein homolog 1 (Homo sapiens), P83916; AlphaScreen HP1-beta / biotin-H3K9me3 peptide binding; Potency, µM (series often up to 114 µM), usual class: inhibitors; 390,000 compounds, 0.56% hits; AID 540317, 2011; further: nearly all actives have a fitted effect of over 70% in size
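Compound inhibition of the preformed complex between 50 nM HP1-beta and 50 nM biotinylated H3K9me3 peptide was read by AlphaScreen. Buffer was PBS pH 7.4 with 0.01% Tween-20. Incubations ran 30 min at room temperature, with 10 ug/mL donor/acceptor beads.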
BAZ2B inh: qHTS Assay for Inhibitors of BAZ2B | 360,000 compounds, 4.4% hits | AID 504333, 2011 | AlphaScreen BAZ2B-H3K14Ac peptide displacement | Bromodomain adjacent to zinc finger domain protein 2B (Homo sapiens), Q9UIF8 | Potency, µM (highest dose often 114 µM), most hits filed as inhibitors; further: nearly all actives have a fitted effect of over 60% in size
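AlphaScreen displacement of biotin-H3(5-23)K14Ac peptide (50 nM final) from BAZ2B (50 nM final) in PBS pH 7.4, 0.01% Tween-20; complex preformed 30 min RT, then compounds (top 110 uM) 30 min RT, beads 20 min dark.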
L3MBTL1 block: qHTS Assay for the Inhibitors of L3MBTL1. AlphaScreen L3MBTL1–H3K9me1 peptide binding. Potency, µM (titrated, usually from 57.1 µM), actives largely listed as inhibitors. 230,000 compounds, 0.66% hits. Lethal(3)malignant brain tumor-like protein 1 (Homo sapiens), Q9Y468; further: nearly all actives have a fitted effect of over 60% in size
Target sequence (Q9Y468 whole entry, looked up): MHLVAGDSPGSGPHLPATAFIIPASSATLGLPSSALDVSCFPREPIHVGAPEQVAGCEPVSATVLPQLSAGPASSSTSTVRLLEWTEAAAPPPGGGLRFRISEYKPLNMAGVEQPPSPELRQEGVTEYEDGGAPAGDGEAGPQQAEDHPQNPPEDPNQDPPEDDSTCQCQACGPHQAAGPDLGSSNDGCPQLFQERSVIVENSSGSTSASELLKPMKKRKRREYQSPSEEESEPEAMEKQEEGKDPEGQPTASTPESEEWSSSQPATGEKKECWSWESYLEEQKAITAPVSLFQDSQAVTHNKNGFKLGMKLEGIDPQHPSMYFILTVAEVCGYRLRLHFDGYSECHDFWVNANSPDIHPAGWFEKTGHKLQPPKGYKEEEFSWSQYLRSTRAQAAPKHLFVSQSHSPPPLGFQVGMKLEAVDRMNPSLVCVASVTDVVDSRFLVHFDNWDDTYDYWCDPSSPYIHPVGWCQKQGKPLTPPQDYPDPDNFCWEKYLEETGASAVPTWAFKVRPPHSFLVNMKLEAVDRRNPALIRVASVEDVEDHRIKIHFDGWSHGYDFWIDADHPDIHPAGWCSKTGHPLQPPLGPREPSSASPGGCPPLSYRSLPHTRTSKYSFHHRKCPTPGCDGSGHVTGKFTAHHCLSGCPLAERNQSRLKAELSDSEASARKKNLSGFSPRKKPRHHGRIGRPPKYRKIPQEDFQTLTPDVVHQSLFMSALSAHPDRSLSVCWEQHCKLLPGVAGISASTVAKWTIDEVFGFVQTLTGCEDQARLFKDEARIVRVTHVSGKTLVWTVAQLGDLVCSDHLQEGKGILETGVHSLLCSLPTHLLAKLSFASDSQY
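L3MBTL1 (50 nM) pre-complexed 30 min with biotinylated H3(1-15)K9me1 peptide (75 nM), then compounds added for 30 min at room temperature; AlphaScreen streptavidin donor/nickel chelate acceptor beads (10 ug/mL final) read after 30 min dark incubation.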
PI5P4K alpha inh: qHTS for Inhibitors of phosphatidylinositol 5-phosphate 4-kinase (PI5P4K); Phosphatidylinositol 5-phosphate 4-kinase type-2 alpha (Homo sapiens), P48426; PI5P4Kalpha enzyme, ADP-Glo luminescence, 60 min; hits give low values; max response, %; 330,000 compounds, 1.2% hits; AID 652105, 2013; active means max response of -50% or lower; inconclusive means between -30% and -50%; inactive means -30% or higher; further: value at the top dose of about 77 µM
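Enzyme plus substrate dispensed, test compounds pinned in, then ATP (5 microM final) added. After 60 min at RT, ADP-Glo reagent 1 for 45 min and reagent 2 for 30 min preceded luminescence imaging.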
JMJD2A Tudor: qHTS Assay for Inhibitors of JMJD2A-Tudor Domain; AlphaScreen JMJD2A-Tudor / H3K4me3 peptide binding; Potency, µM (doses to about 114 µM), most hits filed as inhibitors; 390,000 compounds, 4.4% hits; AID 504339, 2011; further: nearly all actives have a fitted effect of over 50% in size
Numbers stand for hits; – = inactive; ? = inconclusive; · = no result shown; [ ] = dose if it differs, or a comment. This is a sample that favours compounds with a hit; in the whole collection about 11% have one here. Unless noted, the call rests on the fitted dose curve; in most records, active means well fitted inhibition curve with a large enough effect; inconclusive means small, poorly fitted or top-dose-only effect; inactive means no such curve, though single readings can be large or run the other way.

SMILES	G9a block	HP1b binding inh	BAZ2B inh	L3MBTL1 block	PI5P4K alpha inh	JMJD2A Tudor
CCCCNC(=O)c1ccc2c(=O)n(Cc3ccc(OC)cc3)c(=O)[nH]c2c1	–	–	–	·	·	–
CN(Cc1nc2ccccc2n1C)S(=O)(=O)c1ccc(F)cc1	–	–	–	–	–	–
NC(N)=N/N=C/c1cc([N+](=O)[O-])ccc1O	–	–	–	–	–	–
Cc1ccc(Cl)cc1N1CCN(CCCNC(=O)C2COc3ccccc3C2)CC1 (centres undefined)	–	–	–	·	·	–
Cc1oc(-c2ccccc2Cl)nc1CSc1nc2ncccc2[nH]1	–	–	–	·	·	–
COc1ccc(CNC(=O)Cn2c(SCC(=O)Nc3ccc(OC)cc3)nc3ccccc32)cc1	–[12.7 µM]	?	–	·	·	–
CC(C)[C@@H]1NC(=O)c2cc([N+](=O)[O-])cc(I)c2NCCCC[C@@H](C(=O)NC(CC(=O)O)C(N)=O)NC(=O)[C@H](CO)NC1=O (some centres undefined)	45µM	·	50µM	?	·	·
COC(=O)c1cn(NC(=O)c2cnccn2)c(=O)c2ccccc12	?	–	7.08µM	–	–	11.2µM
COc1cc(F)c(S(=O)(=O)Nc2c(C)n(C)n(-c3ccccc3)c2=O)cc1OC	–	–	–	·	·	–
COc1ccc(CNC2c3ccccc3-c3ccccc32)cc1OC	?	–	–	·	–	–
CCOC(=O)c1ccc(Nc2cc(C)nc(C)c2C(=O)OCC)cc1	–	–	–	·	–	–
CCOC(=O)Cc1csc(NC(=O)CCCc2ccccc2)n1	50.1µM	–	–	–	–	–
CC(=O)c1ccc(N2CCN(C(=O)CCC(=O)c3cccs3)CC2)cc1	–	–	–	–	–	–
CCCCCC(=O)NNC1CC(=O)N(c2ccccc2)C1=O (centres undefined)	–	–	–	–	–	–
COc1ccc(NC(=S)NCCc2c[nH]c3ccccc23)c(OC)c1	50.1µM	–	44.7µM	–	–	–
Cc1nn(CC(=O)NCc2cccc(F)c2)c(=O)c2c(C)n(-c3ccc(Cl)cc3)nc12	–	–	–	·	·	–
Cc1ccc(CN2CCSc3ccc(C(=O)Nc4ccc(C)cc4)cc32)cc1	–	–	–	·	·	–
COc1ccc(OC)c(/C=N/NC(=O)c2[nH]nc3c2CCc2ccccc2-3)c1	–	–	–	–	-51	–
CCCC(=O)C1=C(c2ccccc2)C(C#N)(C#N)C(C#N)=C1N	25µM	–	50µM	–	–	?
O=S(=O)(c1ccc2c(c1)OCCO2)N1CCN(S(=O)(=O)c2ccccc2Cl)CC1	·	·	·	·	·	–
c1ccc(Nc2nc(-c3ccccn3)cs2)cc1	–	–	40µM	·	–	?
Cc1ccc(-c2nc(S(=O)(=O)c3ccc(C)cc3)c(SCC(=O)NC3CCCCC3)o2)cc1	–	–	–	·	·	–
Cc1ccc2nc3c(c(Nc4ccc(C)c(C)c4)c2c1)CCC3	–	–	32µM	·	·	?
COC(=O)CSc1ccnc2cc(Cl)ccc12	–	–	–	–	–	–
Cc1cc(Cl)ccc1NC(=O)CN(c1ccccc1Br)S(C)(=O)=O	–	–	–	·	·	–
SMILES	G9a block	HP1b binding inh	BAZ2B inh	L3MBTL1 block	PI5P4K alpha inh	JMJD2A Tudor
C[C@@H](NC(=O)[C@@H]1Cc2ccccc2CN1)C(=O)NC1CCCCC1	?	–	–	·	–	–
CC(=O)Nc1cccc(Nc2nc3ccccc3n3c(C)nnc23)c1	–	–	–	·	·	–
CCN1CCCc2cc(CN(CCN3CCOCC3)C(=S)Nc3ccc(OC)c(Cl)c3)ccc21	50.1µM	–	?	–	–	?
COc1cc(C(=O)O)cc(OC)c1OCc1cc(C(=O)O)oc1C	50µM	–	?	?	–	?
CCCCNc1nc(Oc2ccc(=O)n(-c3ccccc3)n2)nc(N(CC)CC)n1	–	–	–	·	·	–
O=C1NC2(CCCCC2)NN1c1ccccc1	–	–	?	·	–	–
